Rows were chosen to be rich in hits. Some 3.5% of all compounds tested hit in one or more screens of this group.
Bead autofluor: compound fluorescence in toxin protease inhibitor counterscreen | compound autofluorescence counterscreen, microsphere flow cytometry; hits give high values | fluorescence intensity (concentration not given with the values) | 3.1% of 360,000 active | AID 624483; in the data active means fluorescence intensity above about 16000; inconclusive means no clear call, values can overlap the other calls
BoNT-A LC inh2: BoNT A light chain protease inhibition; multiplex microsphere protease substrate cleavage, flow cytometry; inhibition, % at 10 µM; 0.17% of 360,000 active
Anthrax LF prot: inhibitors of Bacillus anthracis lethal factor protease; P15917; multiplex microsphere protease cleavage assay, LF; inhibition, % at 10 µM; 0.12% of 360,000 active; AID 588501
BoNT F protease: inhibitors of Botulinum neurotoxin F light chain protease; Multiplex microsphere protease cleavage assay, flow cytometry; inhibition, % at 10 µM; 0.22% of 360,000 active; AID 588497; in the data active means inhibition above about 35%, passing the limit was not always enough; inconclusive means no clear call, values can overlap the other calls
Large screens that a line does not name were inactive. Unless noted, no stated cut-off is given here; in the data, active means inhibition above about 30%; inconclusive means no clear call, values can overlap the other calls; inactive means below that.

COc1cccc(OC)c1OCCCCn1cnc2ccccc2c1=O	none
Cc1ccc(NC(=O)C2C(C(=O)O)C3C=CC2C32CC2)cc1 (centres undefined)	Bead autofluor 19275
Cc1ccc(NC(=O)Cn2c(C)cc(C)c(C#N)c2=O)c(Cl)c1	Bead autofluor 23456
O=C(NC1CCCC1)C(c1ccccn1)N(C(=O)c1csnn1)c1ccccc1Br (centres undefined)	none
CCCCCCc1nc2ccccc2c(=O)n1NC(=O)c1c(O)c2c(n(CC(C)C)c1=O)CCCC2	none
O=C(NCC1CCCO1)C(C(=O)c1ccc(F)cc1)n1ccccc1=O (centres undefined)	Bead autofluor 21506
COc1cc(NC(=O)c2noc3c2CCC3)c(OC)cc1Cl	Bead autofluor 19679
Nc1ncnc2c1ncn2[C@@H]1O[C@H](CNC(=O)OC[C@@H](N)Cc2ccccc2)[C@@H](O)[C@H]1O	none
O=C(NC1CCCC1)C1CC(c2ccc(F)cc2)=NO1 (centres undefined)	Bead autofluor 23071
O=C1/C(=C\c2ccco2)SC(=S)N1Cc1ccccc1	BoNT-A LC inh2 44, Anthrax LF prot 34
COc1ccc(-n2ncc3c(=O)n(Cc4c(F)cccc4Cl)cnc32)cc1	none
Cc1sc(-c2ccccn2)nc1OC(=O)c1ccc(F)cc1F	none
O=C(OCn1ncc(Cl)c(Cl)c1=O)c1cccc(C(F)(F)F)c1	Bead autofluor 22357
COc1ccc(OC)c(C(C)NC(C)=O)c1 (centres undefined)	Bead autofluor 18227
CCOC(=O)C1CCCN(C(=O)c2ccco2)C1 (centres undefined)	Bead autofluor 23110
Cc1ccccc1CNC(=O)Cc1cccs1	none
Cc1ccc(S(=O)(=O)c2nc(-c3ccccc3F)oc2N2CC(C)OC(C)C2)cc1 (centres undefined)	none
COc1ccc(C)cc1S(=O)(=O)N1c2ccccc2CC1C (centres undefined)	Bead autofluor 17618
Cc1ncoc1C(=O)Nc1cccc(Cl)c1	Bead autofluor 16565
CC(C)(C)c1ccc(Cn2nnc3c(=O)[nH]c(C4CCN(C(=O)Cc5cccs5)CC4)nc32)cc1	Bead autofluor 20958
O=S(=O)(NCC1CCCO1)c1ccc(-c2ccc(S(=O)(=O)NCC3CCCO3)cc2)cc1 (centres undefined)	none
COc1ccc(OCCOC(=O)c2cccc(-n3cnnn3)c2)cc1	Bead autofluor 20878
CCNC(=S)NNC(=O)c1cccn(Cc2ccc(Cl)cc2)c1=O	Bead autofluor 22835
O=C(C1CCC(Cn2c(=S)[nH]c3ccccc3c2=O)CC1)N1CCN(c2ccccc2)CC1 (centres undefined)	none
CCCN(CCC)S(=O)(=O)c1ccc2c(c1)CCCN2C(C)=O	none
CC1CN(C(=S)NC2CCCC2)CC(C)O1 (centres undefined)	none
COc1ncnc2sc(-c3ccccc3)cc12	none
CC(=O)c1ccc(S(=O)(=O)N2CCNC(=O)C2)cc1	none
COc1nc(-c2ccccc2)cc(-c2ccc(OC)c(OC)c2)n1	Bead autofluor 19447
COCCNC(=O)C(C)Oc1ccccc1 (centres undefined)	none
O=C(Nc1ccc2c(c1)OCO2)c1ccc(Cl)s1	Bead autofluor 16810
Cc1ccc(C(=O)Nc2nnc(-c3ccncc3)o2)cc1	none
CCc1c(C)nc2ncnn2c1N1CCCC(C(=O)NCc2ccc3c(c2)OCO3)C1 (centres undefined)	Bead autofluor 22326
CCOC(=O)C1=C(C)NC(C)=C(C(=O)OCC)C1c1cccc(C)n1	none
Cc1[nH]c(=O)[nH]c(=O)c1NC(=O)c1cccs1	Bead autofluor 21903
Cc1ccc(C)c(Cn2nnc3c(=O)[nH]c(C4CCCN(C(=O)CC(C)C)C4)nc32)c1 (centres undefined)	Bead autofluor 21556
CCN(CC(=O)Nc1cc(Cl)ccc1C)C(=O)COc1cccc2c1OC(C)(C)C2	none
Cc1ccc(-c2nc3s/c(=C\c4ccco4)c(=O)n3n2)cc1	none
O=C(O)CC/C(=N/NC(=O)CNC(=O)c1ccc2c(c1)OCCO2)c1ccccc1	none
O=C(C[C@H]1C(=O)N(Cc2ccccc2)C[C@@H]1c1ccc(Br)cc1)Nc1ccc(Br)cc1	none
CCOc1ccc(-c2c(C)sc3nc[nH]c(=O)c23)cc1	BoNT F protease inconclusive
COc1ccc(CC(=O)Nc2c3c(nn2-c2ccccc2C)CS(=O)C3)cc1 (centres undefined)	Bead autofluor 20787
O=C(CCN1C(=O)c2ccccc2C1=O)NCc1ccncc1	none
CCCCn1c(N)c(N(CCOC)C(=O)CC2CCCCC2)c(=O)[nH]c1=O	none
COc1ccc(NC(=O)C23CC4CC(C2)CC(n2cnc(Br)n2)(C4)C3)cc1OC	Bead autofluor 16534, BoNT-A LC inh2 inconclusive
O=C(O)c1ccccc1S(=O)CCO (centres undefined)	Bead autofluor 22978
COc1ccc(-c2cc3ccccc3oc2=O)cc1NC(=O)c1ccc(Br)o1	none
O=[N+]([O-])c1ccc(Cl)c(/C=N/n2c(-c3ccncc3)n[nH]c2=S)c1	Anthrax LF prot 37.4, BoNT F protease inconclusive
O=c1c2ccccc2nnn1CSc1nnc(COc2ccc(Cl)cc2)n1Cc1ccco1	Bead autofluor 22380, BoNT-A LC inh2 inconclusive
CC(SCc1ccccc1)C(=O)Nc1ccc2c(c1)OCO2 (centres undefined)	Bead autofluor 16775
O=C(c1cc(-c2cccs2)on1)N1CCN(c2ccc(F)cc2)CC1	Bead autofluor 21562
CC(=NNC(=S)N1CC2CCC(CC2)C1)c1ccncn1	Anthrax LF prot 57, BoNT F protease 59
O=C(N/N=C/c1cccs1)C1CC(=O)N(c2ccccc2)C1 (centres undefined)	Bead autofluor 20162
CCCCN1CCC(=O)C(C(=O)OCC)=C1C(=O)OCC	none
CC(=O)c1sc(NC(=O)C=C(C)C)nc1C	Bead autofluor 17371
O=C(COC(=O)CC1CCCC1)Nc1ccc(Cl)cn1	none
COc1cccc(-n2c(=O)n(Cc3ccccc3)c(=O)c3[nH]cnc32)c1	BoNT-A LC inh2 inconclusive, BoNT F protease inconclusive
Cc1ccc(S(=O)(=O)N2CCC(C(=O)N3CCC[C@H]3C(=O)NCc3ccccc3)CC2)cc1	Bead autofluor 21009
Nc1ccccc1SC1CC(=O)N(Cc2ccccc2)C1=O (centres undefined)	none
CCOC(=O)CC1COCCN1C(=O)c1cc(COc2ccc(F)cc2Cl)on1 (centres undefined)	none
COc1ccccc1NC(=O)N(CCN1CCCC1)Cc1cc2cc(C)ccc2[nH]c1=O	Bead autofluor 23245
CC(Oc1ccc([N+](=O)[O-])cc1)C(=O)NCC1CCCO1 (centres undefined)	none
O=C(Cn1nnc(-c2cccc(C(F)(F)F)c2)n1)N1CCOCC1	Bead autofluor 22585
CCCCN(CCCC)CCNC(=O)CNC(=O)c1cccs1	Bead autofluor 21124
COc1ccc(NS(=O)(=O)c2ccc3c(c2)CCC(=O)N3)c(OC)c1	Bead autofluor 16726
CCOc1cc(/C=N/NC(=O)CCn2nc(C)cc2C)ccc1O	none
CCC1Oc2ccc(C)cc2N(CC(=O)NCc2cccc(OC)c2)C1=O (centres undefined)	Bead autofluor 17853
